PfHsp40 yeast – restores yeast growth despite PfHsp40 toxicity | 340,000 tested, 0.68% active | S. cerevisiae expressing PfHsp40, growth rescue, ATP luminescence | growth rescue, % at 12.5 µM | AID 504582; in the data active = growth rescue above about 28%, passing the limit was not always enough; inconclusive = no clear call, values can overlap the other calls;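 note: yeast W303a lacking pdr1 and pdr3 grown in galactose medium; growth measured after three days at 30 °C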
Sa ugtP lethal – compounds lethal to S. aureus RN4220 ugtP deletion mutant; OD600 growth, 16 h; growth inhibition, % (no concentration beside the values); 330,000 tested, 0.54% active; in the data active = growth inhibition above about 68%;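 note: plate controls were untreated wells for no effect and antibiotic for full effect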
Mtb bLac sens – beta-lactam sensitization of Mtb H37Rv; inhibition, % at 25 µM; M. tuberculosis H37Rv growth with meropenem, percent inhibition; 330,000 tested, 0.27% active; call rule not given here;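 note: growth measured after seven days incubation then overnight dye step; 0% = bacteria only wells and 100% = bacteria with antibiotic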
Sa RN4220 lethal – S. aureus RN4220 growth inhibition; inhibition, % (no concentration beside the values); 330,000 tested, 0.33% active; OD600, 16 h; in the data active = inhibition above about 85%;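 note: plate controls were untreated cells for no effect and reference antibiotic for full effect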
BioA inh – BioA (M. tuberculosis) enzyme inhibition. purified M. tuberculosis BioA enzyme, plate reader. inhibition, % at 9.99 µM. 360,000 tested, 0.096% active. AID 602481; in the data active = inhibition above about 40%; inconclusive = no clear call, values can overlap the other calls
An asterisk follows results filed as active; ? = inconclusive; . = no result shown. Hits are enriched below; roughly 0.9% of the tested compounds scored in any of these assays.

SMILES	PfHsp40 yeast	Sa ugtP lethal	Mtb bLac sens	Sa RN4220 lethal	BioA inh
O=C(OCc1ccccc1)N1CCC2CC1c1cc(Cl)ccc12 (stereo not given)	0	.	.	.	0
CC1(C)Cc2ccccc2-c2nnc(SCC(=O)Nc3nc4ccccc4s3)n21	0	98*	-4	88*	-1
Oc1ccc(N=Nc2ccc(Br)cc2)c(O)c1	1	.	-3	.	-1
COC(=O)C1=C(c2cc3ccccc3o2)CC2CCC1N2C(=O)N1CCCC1 (stereo not given)	.	9	.	12	.
O=c1[nH]c(-c2ccccn2)nc2sc(-c3ccccc3)cc12	177*	100*	.	100*	.
CC(C)CC(CSc1ccccc1)N1CCN(CC(C)C)CCC1=O (stereo not given)	.	3	.	3	.
COC(=O)C1=C(c2ccc(C(C)=O)cc2)CC2CCC1N2C(=O)NCCO (stereo not given)	.	-2	.	4	.
O=C(c1ccc(Br)cc1)C(CN1CCOCC1)c1ccccc1 (stereo not given)	1	100*	100	93*	-1
CCOc1ccc2nc(SCC(=O)N3CCCc4ccccc43)sc2c1	5	85*	-7	5	0
COc1ccc(-c2ccc(/C=C3/C(=N)N4C=CSC4=NC3=O)o2)c([N+](=O)[O-])c1	-2	94*	-1	21	1
CCn1c(=O)c(C(=O)Nc2ccccc2)c(O)c2ccccc21	1	6	12	-5	-3
CNC(=O)c1ccc(NC(=O)/C=C/c2cccc(F)c2)cc1	114*	-4	0	3	.
CCOc1ccc(Cc2c(O)nc(SC)[nH]c2=O)cc1	.	.	.	.	1
CCc1nc(SCc2nc3ccccc3[nH]2)c2oc3ccccc3c2n1	41*	8	59	11	9
CCCCNC(=O)C1CCCN1S(=O)(=O)c1cccc2cccnc12 (stereo not given)	.	-2	.	1	.
O=C(NC(=S)NCc1ccc(Cl)cc1)c1ccco1	4	-10	6	-1	0
O=C(O)c1cccc2c1-c1ccc(Cl)cc1C2	44*	-6	.	10	-1
CCCCOc1ccc(C(=O)NNC(=S)NC(=O)CC)cc1	61*	98*	99	94*	.
CCOC(=O)/C(C#N)=C1\Nc2ccccc2N=C1N(CC(C)C)CC(C)C	2	7	17	-13	-6
Cc1onc(-c2ccccc2)c1C(=O)NNC(=S)NC(=O)c1ccc2c(c1)OCO2	48*	22	-2	29	0
O=c1oc2c(O)c(O)cc3c(=O)oc4c(O)c(O)cc1c4c23	152*	.	-7	.	5
Cc1cc(C)cc(N=c2c([N+](=O)[O-])nn(-c3cccc(Cl)c3)n2O)c1	-1	84	100	88*	0
COc1ccc2cnn(-c3ccccc3C)c(=O)c2c1OC	136*	3	-4	0	-1
CN1CCN(NC(=O)Nc2cc(Cl)cc(Cl)c2)CC1	0	97*	72	100*	-1
O=S(=O)(C=Cc1ccccc1)N1CCN(Cc2ccccc2)CC1	.	5	.	1	.
SMILES	PfHsp40 yeast	Sa ugtP lethal	Mtb bLac sens	Sa RN4220 lethal	BioA inh
Cn1nnnc1N=N/C(=N/Nc1ccccc1)c1ccccc1	234*	.	89	.	-2
COc1ccc(/C=C/c2cc(-c3ccc(C)cc3)o[n+]2C)cc1	1	100*	100	96*	8
COc1ccc(-c2nnc(NC(=O)c3ccc(S(=O)(=O)N(C)CC4CCCO4)cc3)o2)c(OC)c1 (stereo not given)	4	100*	?	-7	-1
O=C(CSc1cccc[n+]1[O-])c1cc(Cl)ccc1Cl	80*	11	100	8	.
COC(=O)[C@]1(C)CC1C(NP(=O)(c1ccccc1)c1ccccc1)c1ccccc1 (stereo not given in full)	.	3	.	4	.
COc1ccc(-c2cc(C(=O)N3CCN(c4ccccc4F)CC3)c3ccccc3n2)c(OC)c1	376*	11	37	-1	-1
Cc1cc(C)cc(NC(=O)c2ccc([N+](=O)[O-])o2)c1	13	94*	.	93*	.
C=CCC(CC(=O)NC(CO)Cc1ccccc1)C(=O)NC(COC(=O)C(CC=C)Cc1ccc(F)cc1)Cc1ccccc1 (stereo not given)	.	18	.	9	.
O=C1Nc2ccc(Br)cc2C12NNc1ccccc1O2 (stereo not given)	2	97*	100	85	1
NC(Cc1ccc(Cl)cc1Cl)=NOC(=O)Cc1ccc(Cl)cc1	.	-2	.	4	.
Cc1nc(Sc2ccccc2)c(C#N)c(C)c1[N+](=O)[O-]	27*	.	-1	.	2
CC(C)CN1C(Nc2ccccc2)=NCC1C (stereo not given)	.	-12	.	5	.
COc1cc(C=C2N=C(c3ccccc3)OC2=O)c(F)cc1OCc1ccccc1	.	-5	.	8	.
CCCc1cc(C(N)=O)c(NC(=O)c2ccoc2C)s1	9	-21	85	2	0
Cc1ccc(-c2cc(C(F)F)nc(N3CCC(C)CC3)n2)cc1	-2	91*	1	-5	0
O=Cc1cc2ccccc2nc1SCc1ccc(Cl)c(Cl)c1	1	99*	4	56	.
CCC(=Cc1ccccc1)c1cccc2[nH]c3c(OC)cccc3c12	.	97*	.	39	.
O=C1NC(Cc2cn(S(=O)(=O)c3ccccc3)c3ccccc23)C(=O)NC1Cc1ccccc1 (stereo not given)	.	7	.	6	.
Oc1ccc(N=Nc2ccc3c(c2)OCCO3)c2cccnc12	268*	4	79	12	.
N/C(Cc1cccc2ccccc12)=N\OC(=O)c1ccccc1F	1	3	8	4	-1
C=CCNC(=O)c1cn(CC)c2cc(N3CCN(C(=O)c4ccco4)CC3)c(F)cc2c1=O	1	98*	86	94*	8
CN1CCC(=O)N(C(COc2ccccc2)Cc2ccccc2)CC1 (stereo not given)	.	-1	.	2	.
COC(=O)C1=CC(C(=O)OC)C2C3=C(C(=O)C24CCCCC4)C(C)n2c(=O)n(-c4ccccc4)c(=O)n2C3C1 (stereo not given)	.	2	.	9	.
Cc1cccc(C=NNC(=O)c2ccc(Cl)cc2)c1O	.	73	.	93*	.
COc1cc(-c2nc3ccc4ccccc4c3c3c2CCC3)ccc1O	22	101*	?	99*	-1
SMILES	PfHsp40 yeast	Sa ugtP lethal	Mtb bLac sens	Sa RN4220 lethal	BioA inh
CCn1cc(C(=O)O)c(=O)c2cc(F)c(N3CCN(C(=S)NC(=O)c4ccc(OC)cc4)CC3)cc21	0	99*	34	99*	-1
COC(=O)C1=C(c2ccc(F)cc2F)CC2CCC1N2C (stereo not given)	.	0	.	4	.
CCOC(=O)C1C2COc3ccccc3C2N2C(=O)N(c3ccc(Cl)cc3)C(=O)[C@@]12C (stereo not given in full)	.	-2	.	-1	.
CC(O)C1CN=C(N)N1CCCCC1CCCCC1 (stereo not given)	.	3	.	7	.
COc1ccc(-n2c(-c3ccc(Br)cc3)c[n+]3c2CCc2ccccc2-3)cc1	1	-13	96	0	.
CCOC(=O)[C@]12Cc3ccccc3C1N(Cc1ccccc1)C(=O)c1ccccc12 (stereo not given in full)	.	15	.	6	.

Screens from PubChem.
